Source: PubChem BioAssay (National Center for Advancing Translational Sciences (NCATS))
HP1b binding inh – HTS for Inhibitors of HP1-beta Chromodomain Interactions with Methylated Histone Tails | Chromobox protein homolog 1 (Homo sapiens), P83916 | AlphaScreen HP1-beta / biotin-H3K9me3 peptide binding | Potency, µM (doses to about 114 µM), without a hit: top-dose activity change, negative = inhibition, actives largely listed as inhibitors | actives 0.56% (n = 390,000); note: nearly all actives have a fitted effect of over 70% in size
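HP1-beta protein (50 nM final) preincubated 30 min at room temperature with biotinylated H3(1-18)K9me3 peptide (50 nM) in PBS pH 7.4, 0.01% Tween-20, then compound added for 30 min. AlphaScreen streptavidin donor/nickel chelate acceptor beads (10 ug/mL final), 30 min dark, luminescence read.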
JMJD2A Tudor inh – qHTS Assay for Inhibitors of JMJD2A-Tudor Domain; AlphaScreen JMJD2A-Tudor / H3K4me3 peptide binding; actives 4.4% (n = 390,000); Potency, µM (top dose mostly 114 µM), for the others: at the top dose activity change, negative = inhibition, actives largely listed as inhibitors; AID 504339, 2011; Lysine-specific demethylase 4A (Homo sapiens), O75164; note: % is set by controls: 0 for no effect and ±100 for the full control effect; nearly all actives have a fitted effect of over 50% in size
G9a inh – qHTS Assay for Inhibitors of Histone Lysine Methyltransferase G9a | Potency, µM (doses to about 102 µM), for inactives: top-dose activity, negative = inhibition, actives largely listed as inhibitors | G9a H3K9 monomethylation, AlphaScreen, 2 h | Histone-lysine N-methyltransferase EHMT2 (Homo sapiens), Q96KQ7 | actives 8.8% (n = 350,000); note: % is set by controls: 0 for no effect and ±100 for the full control effect; nearly all actives have a fitted effect of over 75% in size
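G9a (20 nM) was preincubated 15 min with compound, then reacted 2 h at room temperature with 500 nM biotin-H3K9 peptide and 20 µM SAM. Monomethyl-H3K9 detected by AlphaScreen using anti-H3K9me1 antibody.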
Sfp inh – qHTS Assay for Inhibitors of Bacillus subtilis Sfp phosphopantetheinyl transferase (PPTase); Biochemical Sfp PPTase activity, qHTS; Potency, µM, for the others: largest response in the series, negative = inhibition, most hits filed as inhibitors; actives 3.5% (n = 310,000); AID 1490, 2009;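 note: the enzyme is Sfp with the accession as filed and its product quenches rhodamine fluorescence; 0% = enzyme reaction without inhibitor and -100% = no enzyme wells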
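Buffer: 50 mM Hepes-Na pH 7.6, 10 mM MgCl2, 0.01% Nonidet P-40, 0.01% BSA. Enzyme 15 nM, pre-exposed to compound 15 min; substrates then added and fluorescence change tracked over 30 min.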
PLK1 PBD inh – qHTS for Inhibitors of PLK1-PDB (polo-like kinase 1 - polo-box domain): Primary Screen; Plk1 PBD binding of FITC phosphopeptide, fluorescence polarization; Potency, µM, for inactives: max response, negative = inhibition, hits mostly inhibitors; actives 2.8% (n = 360,000); AID 720504, 2013; note: series mostly up to about 57 µM; % is set by controls: 0 for no effect and ±100 for the full control effect; nearly all actives have a fitted effect of over 65% in size
Target sequence (P53350 whole entry, looked up, the tested form may be a part): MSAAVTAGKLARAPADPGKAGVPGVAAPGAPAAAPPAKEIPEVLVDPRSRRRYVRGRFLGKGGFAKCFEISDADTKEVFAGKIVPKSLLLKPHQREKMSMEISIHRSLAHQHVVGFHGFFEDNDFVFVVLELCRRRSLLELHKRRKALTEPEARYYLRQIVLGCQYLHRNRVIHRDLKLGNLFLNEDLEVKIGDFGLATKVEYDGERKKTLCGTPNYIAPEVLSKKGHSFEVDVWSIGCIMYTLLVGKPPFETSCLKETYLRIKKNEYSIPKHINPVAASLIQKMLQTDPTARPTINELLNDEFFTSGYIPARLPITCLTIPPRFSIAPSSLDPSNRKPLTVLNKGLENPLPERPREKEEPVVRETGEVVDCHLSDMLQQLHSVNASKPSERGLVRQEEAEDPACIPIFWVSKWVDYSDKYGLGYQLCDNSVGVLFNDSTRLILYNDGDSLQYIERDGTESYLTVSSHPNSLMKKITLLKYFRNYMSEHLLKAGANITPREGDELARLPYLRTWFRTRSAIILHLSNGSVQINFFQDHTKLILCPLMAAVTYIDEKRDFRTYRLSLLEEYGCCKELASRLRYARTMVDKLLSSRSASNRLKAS
BAZ2B block – qHTS Assay for Inhibitors of BAZ2B; AlphaScreen BAZ2B-H3K14Ac peptide displacement; AID 504333, 2011; Bromodomain adjacent to zinc finger domain protein 2B (Homo sapiens), Q9UIF8; Potency, µM (doses to about 114 µM), for inactives: at the highest dose activity change, negative = inhibition, actives largely listed as inhibitors; actives 4.4% (n = 360,000); note: % is set by controls: 0 for no effect and ±100 for the full control effect; nearly all actives have a fitted effect of over 60% in size
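AlphaScreen displacement of biotin-H3(5-23)K14Ac peptide (50 nM final) from BAZ2B (50 nM final) in PBS pH 7.4, 0.01% Tween-20; complex preformed 30 min RT, then compounds (top 110 uM) 30 min RT, beads 20 min dark.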
* hit, by the source's call; [ ] = remark or other dose. In the library only some 12% were active in any assay of this set; here they are far more common. Calls come from the whole dose curve; as a rule, active = well fitted curve in the direction sought with a large enough effect; inconclusive = small, poorly fitted or top-dose-only effect, or another doubt; inactive = no such curve, though single readings can be large; an effect the other way counts as inactive or inconclusive. Potency is the fitted concentration of half-maximal effect.

N#C/C(=C\c1cccs1)C(=O)c1ccccc1Cl was read as HP1b binding inh 30.5%, JMJD2A Tudor inh -15.4%, G9a inh 39.8µM*, Sfp inh 28.2µM*, PLK1 PBD inh 1.5µM* and BAZ2B block inconclusive.
For CC[C@@H](c1ccccc1)n1c(=O)n2n(c1=O)[C@H]1[C@H](O)[C@H]3O[C@@H]3/C(=N/OC/C=C(\C)CCC=C(C)C)[C@@H]1CC2 the results were Sfp inh 7.0%.
`O=C(Nc1cccc(F)c1)c1oc2ccccc2c1NC(=O)C12CC3CC(CC(C3)C1)C2` gave HP1b binding inh 34.5%, JMJD2A Tudor inh -12.6%, G9a inh 10.4%[59 µM] and BAZ2B block -8.6%.
`Cc1nc(-c2ccc(F)cc2)c(CC(=O)N(C)CC(=O)Nc2ccc(Br)cc2C)s1` gave HP1b binding inh 5.6%, JMJD2A Tudor inh -33.1%, G9a inh 31.6µM*, PLK1 PBD inh 1.7% and BAZ2B block -19.5%.
Screening O=C(NN1C(=O)/C(=C/c2ccc(O)c(O)c2)SC1=S)c1ccccc1 returned HP1b binding inh inconclusive, JMJD2A Tudor inh 12.6µM*, G9a inh 6.31µM*, Sfp inh -26.4%, PLK1 PBD inh 3.2% and BAZ2B block 5.62µM*.
COc1ccc(/C=C2\SC(N)=NC2=O)cc1 was read as HP1b binding inh 56.7%, JMJD2A Tudor inh -9.7%, G9a inh 2.8%, Sfp inh 8.3%, PLK1 PBD inh -10.7% and BAZ2B block -12.7%.
For CCOc1cc(NC(=O)C2CC2)c(OCC)cc1NC(=O)c1cccc(F)c1 the results were HP1b binding inh 22.6%, JMJD2A Tudor inh 3.5%, G9a inh 11.9%, Sfp inh 6.4%, PLK1 PBD inh 2.8% and BAZ2B block 1.8%.
`Brc1cccc(-c2nnc3sc(CNCc4ccco4)cn23)c1` gave HP1b binding inh 20.6%, JMJD2A Tudor inh -29.1%, G9a inh 44.7µM*, Sfp inh 7.5%, PLK1 PBD inh -15.2% and BAZ2B block -21.3%.
For CCCc1sc(N)nc1-c1ccc(Cl)cc1 the results were HP1b binding inh -2.1%, JMJD2A Tudor inh -34.7%, G9a inh 44.7µM*, Sfp inh 10.1%, PLK1 PBD inh 3.9% and BAZ2B block -37.0%.
Screening CCCCCCCc1nc2nc(C)c(Br)c(=O)n2[nH]1 returned HP1b binding inh 0.9%, JMJD2A Tudor inh 28.2µM*, G9a inh -47.6%, Sfp inh 24.5%, PLK1 PBD inh 26.7µM* and BAZ2B block -24.5%.
`CC1=CC(=O)C=C(C)C1=NOC(=O)/C=C\c1ccccc1` gave HP1b binding inh 0.9%, JMJD2A Tudor inh -22.7%, G9a inh -8.4%[59 µM], Sfp inh -8.6%, PLK1 PBD inh 1.34µM* and BAZ2B block -1.6%.
`COc1ccc(C(=O)NCCn2cc(SCc3c(F)cccc3Cl)c3ccccc32)cc1` gave HP1b binding inh 13.4%, JMJD2A Tudor inh -17.9%, G9a inh 5.3%[59 µM] and BAZ2B block -13.7%.
Screening CNc1ccc2ncc(-c3ccc(OC)c(OC)c3)n2n1 returned PLK1 PBD inh -6.1%.
Screening CC1(C(=O)OCC(=O)Nc2ccc(C(N)=O)cc2)CC1(Cl)Cl (centres undefined) returned HP1b binding inh 37.0%, JMJD2A Tudor inh 9.8%, G9a inh -15.5%, Sfp inh 11.5%, PLK1 PBD inh 4.4% and BAZ2B block -11.3%.
Screening C[C@H](NC(=O)CCn1nnc2ccccc2c1=O)C(=O)O returned HP1b binding inh 23.9%[57 µM], JMJD2A Tudor inh 7.2%, G9a inh 28.1%, Sfp inh 4.8%, PLK1 PBD inh 3.1% and BAZ2B block -3.6%.
N#Cc1c(Cl)cccc1Oc1ccc(S(=O)(=O)Nc2ccccc2)cc1 was read as HP1b binding inh 30.3%, JMJD2A Tudor inh -9.3%, G9a inh -0.5%, Sfp inh 4.2%, PLK1 PBD inh 0.3% and BAZ2B block -3.1%.
`CCCCc1ccc(N2C(=O)[C@@H]3C(CC(N)=O)NC4(C(=O)Nc5ccc(F)cc54)[C@@H]3C2=O)cc1` (some centres undefined) gave HP1b binding inh 14.8%, JMJD2A Tudor inh -25.2%, G9a inh 39.8µM*, Sfp inh -18.1%, PLK1 PBD inh -12.6% and BAZ2B block 0.7%.
`Nc1nonc1-n1nnc(C(=O)N/N=C/c2ccc(O)cc2)c1CN1CCCCCC1` gave HP1b binding inh 12.1%, JMJD2A Tudor inh inconclusive and PLK1 PBD inh inconclusive.
`CC(=O)c1cccc(-n2c(CCC(=O)O)ccc2-c2ccc(C)cc2)c1` gave HP1b binding inh -12.7%, JMJD2A Tudor inh -35.5%, G9a inh 17.6%[2.33 µM], Sfp inh -18.8%, PLK1 PBD inh 1.7% and BAZ2B block -27.3%.
`CCCCN(CCCN)c1ccc(Br)cn1` gave HP1b binding inh 13.2% and JMJD2A Tudor inh -21.1%.
For COC(=O)c1ccc(NC(=O)CSc2ccc(-c3cccs3)nn2)cc1 the results were HP1b binding inh 26.2%, JMJD2A Tudor inh 4.4%, G9a inh -1.0%[59 µM] and BAZ2B block -2.8%.
COc1ccc(C(c2nnnn2C2CCCC2)N2CCc3ccccc3C2)cc1OC (centres undefined) was read as HP1b binding inh 28.6%, JMJD2A Tudor inh -32.6%, G9a inh -5.6%[59 µM], Sfp inh -16.8%, PLK1 PBD inh 0.1% and BAZ2B block inconclusive.
`COc1ccc(NC(=O)/C=C/c2ccco2)cn1` gave HP1b binding inh 5.5%, JMJD2A Tudor inh -18.2%[57.1 µM], G9a inh 44.7µM*, Sfp inh -88.0%, PLK1 PBD inh -23.5% and BAZ2B block inconclusive.
CC(=O)c1ccc(NC(=O)CSc2ccc(-c3ccc4c(c3)OCO4)nn2)cc1 was read as HP1b binding inh 10.2%, JMJD2A Tudor inh inconclusive, G9a inh -3.3%, Sfp inh -4.4%, PLK1 PBD inh 3.6% and BAZ2B block 1.2%.
For CCOc1ccc(NC(=O)c2sc3nc4n(c(=O)c3c2C)CCCC4)cc1 the results were HP1b binding inh 57.3%, JMJD2A Tudor inh inconclusive, G9a inh 15.8µM* and BAZ2B block 31.6µM*.
